# Laboratory results: PubChem BioAssay
# “And” between values parts separate entries of the source, which are not always exact repeats. Identical values can stand only once. Inconclusive results are not listed. The source made the active and inactive calls.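 The calls were made as follows, unless noted: active = compounds whose cell count with miR-34 switched on is under 0.7 times the count with it off; inactive = the rest.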
# What was measured:
# [1] = stimulators of nuclear beta-catenin in C2C12, primary screen, imaging, WNT3A-conditioned medium, mouse C2C12, NPC library (AID 1117326; in the data active = nuclear beta-catenin stimulation mostly above about 4.2%, no sharp cut-off; inactive = mostly below about 10%; also: reference of the scale not given here); conditions: stronger effect = higher value
# [2] = stimulators of insulin release from INS-1E, primary screen, cell-based, 5 mM glucose, NPC library (AID 1117329;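 active = compound raises insulin release from rat beta cells at 5 mM glucose, no numeric limit stated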; also: reference of the scale not given here); conditions: rat INS-1E insulin secretion, at 10 µM, stronger effect = higher value
# [3] = growth inhibition of GSK3B-pretreated HCT116 cells – cell-based, CellTiter-Glo, 0.2 to 20 µM (AID 1117336;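 active = compounds lowering colon cancer cell viability after pretreatment blocking the GSK3B kinase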); conditions: HCT116 viability after GSK3B inhibitor, at 20 µM, stronger effect = higher value
# [4] = inhibition of endothelial tube formation, primary screen, imaging, VEGF stimulated, CD31 staining, tube area, NPC library (AID 1117340;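 active = compound that reduces growth-factor-driven endothelial tube area in a mixed cell culture, no cutoff stated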); conditions: VEGF-stimulated ADSC/ECFC co-culture, at 10 µM, stronger effect = higher value
# [5] = glucagon-like peptide 1 release enhancers, primary assay, NCI-H716 cell line, NPC library (AID 1117341;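 active = compound raises GLP1 secretion from the human gut endocrine cells, with no numeric limit stated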; also: reference of the scale not given here); conditions: NCI-H716 cells, at 10 µM, stronger effect = higher value
# [6] = HCT116 colon cancer cell growth inhibition, primary screen, CellTiter-Glo luminescence, NPC library (AID 1117342;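 active = compounds that lower survival of HCT116 colon cancer cells in the luminescence readout, no numeric limit stated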); conditions: at 20 µM (top of the series)
# [7] = CellTiter-Glo luminescent readout of SW480 viability loss, NPC library primary (AID 1117343;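 active = compounds that lower viability of the colon cancer cells in the luminescence readout, with no numeric limit stated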); conditions: CellTiter-Glo luminescence; at 20 µM (top of the series) unless noted
# [8] = decreased DLD-1 cellular survival, CellTiter-Glo luminescent readout, NPC compound collection, primary HTS (AID 1117346;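 active = compounds that lower survival of DLD-1 colon cancer cells in the luminescence readout, no cutoff given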); conditions: DLD-1 viability, CellTiter-Glo luminescence; at 20 µM (top of the series)
# [9] = test system: Aerobactin synthetase IucA (Klebsiella pneumoniae); test: IucA aerobactin synthetase inhibitors, biochemical, Tocris library, absorbance (AID 1345561; call rule not given here;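 also: 100% = enzyme without compound and 0% = no enzyme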); conditions: purified IucA enzyme assay, absorbance (OD) read-out; stronger effect = lower value;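 tested at 8 µM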
# [10] = sensitizers of A549 cells to miR-34 induction, primary screen, imaging, A549 dox-inducible miR-34, nuclei and caspase counts (AID 1347080); conditions: A549 miR-34 inducible, Hoechst nuclei count, 48 h
# [11] = target: NAD(+) hydrolase SARM1 (Homo sapiens) (UniProt Q6SZW1); test: SARM1 TIR NADase inhibitors, cell lysate, NAD-Glo luminescence (AID 1508614;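 active = compound whose remaining NAD level is above about 45 nM, limit read from the data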;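 also: higher remaining NAD means stronger inhibition of SARM1 NADase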); conditions: SAM-TIR HEK293T lysate NADase, at 1 µM, stronger effect = higher value
# Chain of NAD(+) hydrolase SARM1 (Homo sapiens) (Q6SZW1 whole entry, looked up): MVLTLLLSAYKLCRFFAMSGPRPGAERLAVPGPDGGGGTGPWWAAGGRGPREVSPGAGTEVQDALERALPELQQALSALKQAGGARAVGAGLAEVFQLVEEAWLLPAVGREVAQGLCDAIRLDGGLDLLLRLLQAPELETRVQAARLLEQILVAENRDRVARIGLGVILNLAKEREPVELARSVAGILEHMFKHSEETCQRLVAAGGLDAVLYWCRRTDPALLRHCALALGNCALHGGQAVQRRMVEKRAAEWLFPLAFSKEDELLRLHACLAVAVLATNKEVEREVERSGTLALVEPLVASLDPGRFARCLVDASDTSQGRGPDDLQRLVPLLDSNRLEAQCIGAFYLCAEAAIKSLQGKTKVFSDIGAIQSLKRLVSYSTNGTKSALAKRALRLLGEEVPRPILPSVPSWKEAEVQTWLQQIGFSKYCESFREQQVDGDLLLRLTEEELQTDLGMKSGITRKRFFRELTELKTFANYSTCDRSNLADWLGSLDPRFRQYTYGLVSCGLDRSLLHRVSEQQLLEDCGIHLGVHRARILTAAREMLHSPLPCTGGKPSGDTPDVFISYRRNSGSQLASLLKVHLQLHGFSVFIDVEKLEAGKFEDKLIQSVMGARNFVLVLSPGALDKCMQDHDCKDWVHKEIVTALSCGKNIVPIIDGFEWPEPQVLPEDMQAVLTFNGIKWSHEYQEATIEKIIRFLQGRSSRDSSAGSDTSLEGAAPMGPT
# [12] = viability rescue of complex I mutant cybrids, primary screen, cell-based, galactose medium, ATP luminescence (AID 1645843;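 active = z-score of at least 1.8 in each of two replicates, scored against plate mean and spread of sample wells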;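 also: positive z means more ATP and so rescue of galactose-driven cybrid death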); conditions: complex I mutant cybrid cells, 72 h, stronger effect = higher value
# [13] = liver-stage malaria parasite growth inhibition, primary screen, cell-based, HepG2, luciferase luminescence, HepG2 viability (AID 624349; in the data active = parasite load remaining mostly below about 12%, no sharp cut-off; inactive = mostly above about 10%;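 also: 100% = mean of DMSO negative control wells on the same plate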); conditions: P. berghei liver stage in HepG2, luciferase luminescence, concentration not given here; parasite load remaining: stronger effect = lower value; viability: measured here: HepG2 viability without parasites
# [14] = survival rescue of mitochondrial mutant cells in low glucose, primary screen, MELAS cybrids, Rieske KO mouse fibroblasts, CellTiter-Glo (AID 1508586;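 active = mean z-score across replicates of 1.96 or higher in either the MELAS or the Rieske mutant cell line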;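 also: z relative to plate mean and SD of compound and empty wells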)
# [15] = growth inhibition of DIPG glioma cells, dose response, cell-based, SU-DIPG-XVII, MIPE5.0, CellTiter-Glo, qHTS (AID 1347060; cut-off not given, nearly all actives have AC50 up to about 26 µM); conditions: SU-DIPG-XVII viability, CellTiter-Glo ATP luminescence
# [16] = growth inhibition of DIPG glioma cells, dose response, cell-based, SU-DIPG-XIII, MIPE4.0, CellTiter-Glo, qHTS (AID 1347061; cut-off not given, nearly all actives have AC50 up to about 37 µM;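 also: cells exposed to compound for 48 hours before readout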); conditions: SU-DIPG-XIII viability, CellTiter-Glo ATP luminescence
# [17] = growth inhibition of DIPG glioma cells, dose response, cell-based, JHH-DIPG-1, MIPE4.0, CellTiter-Glo, qHTS (AID 1347062; cut-off not given, nearly all actives have AC50 up to about 27 µM); conditions: JHH-DIPG-1 viability, CellTiter-Glo ATP luminescence
# [18] = SU-DIPG-XXV glioma cell viability, MIPE5.0 library, qHTS (AID 1347068; cut-off not given, nearly all actives have IC50 up to about 30 µM)
# [19] = stronger effect = lower value, cell number ratio, induced over uninduced
# [20] = measured here: relative caspase fold change +Dox/-Dox
# [21] = measured here: total cells with miR-34 induction, stronger effect = lower value
# [22] = measured here: total cells without miR-34 induction
structure (smiles),measurement,setting,value
CN1CCC[C@@H]1Cc1c[nH]c2ccc(CCS(=O)(=O)c3ccccc3)cc12,nuclear beta-catenin stimulation,[1]; at 10 µM,1.8% (inactive)
same,nuclear beta-catenin stimulation,"[1]; stimulation, at 2 µM",1%
same,insulin secretion stimulation,[2],3.3% (inactive)
same,viability decrease,[3],30.6% (inactive)
same,tube area decrease,[4],0.6% (inactive)
same,GLP1 secretion stimulation,[5],5.3% (inactive)
same,inhibition of viability,[6],36.8% (inactive)
same,viability decrease (inhibition),[7],19.5% (inactive)
same,viability decrease (inhibition),[8],-0.8% (inactive)
same,remaining activity,[9],117% (inactive)
same,fold change,[10]; [19],0.993 (inactive) and 0.947 (inactive)
same,fold change,[10]; [20],1.11 and 0.557
same,cell count,[10]; [21],9730 and 9170
same,cell count,[10]; [22],9790 and 9680
same,remaining NAD,[11],10 nM (inactive)
same,z-score,[12],-0.6 (inactive) and -0.525 (inactive)
c1cc(CN2CCCCC2)cc(OCCCNc2nc3ccccc3s2)c1,nuclear beta-catenin stimulation,[1]; at 10 µM,3.6% (inactive)
same,nuclear beta-catenin stimulation,"[1]; stimulation, at 2 µM",0.7%
same,insulin secretion stimulation,[2],32.8% (active)
same,viability decrease,[3],29.5% (inactive)
same,tube area decrease,[4],22.6% (inactive)
same,GLP1 secretion stimulation,[5],0.5% (inactive)
same,inhibition of viability,[6],53.3% (active)
same,viability decrease (inhibition),[7],-462% (inactive)
same,viability decrease (inhibition),[8],58.6% (active)
same,remaining activity,[9],120% (inactive)
same,fold change,[10]; [19],1.11 (inactive) and 0.901 (inactive)
same,fold change,[10]; [20],0.913 and 0.9
same,cell count,[10]; [21],7430 and 7110
same,cell count,[10]; [22],6660 and 7890
same,z-score,[12],-1.34 (inactive) and -0.8 (inactive)
Cl/C(=C\n1cncn1)c1ccc(Cl)cc1Cl,nuclear beta-catenin stimulation,[1]; at 10 µM,3.9% (inactive)
same,nuclear beta-catenin stimulation,"[1]; stimulation, at 2 µM",4%
same,insulin secretion stimulation,[2],2.4% (inactive)
same,viability decrease,[3],3% (inactive)
same,tube area decrease,[4],-2.8% (inactive)
same,GLP1 secretion stimulation,[5],-1.4% (inactive)
same,inhibition of viability,[6],30.3% (inactive)
same,viability decrease (inhibition),[7],13.4% (inactive)
same,viability decrease (inhibition),[8],24.2% (inactive)
same,remaining activity,[9],121% (inactive)
same,fold change,[10]; [19],0.89 (inactive)
same,fold change,[10]; [20],0.653
same,cell count,[10]; [21],8590
same,cell count,[10]; [22],9640
same,z-score,[12],-0.15 (inactive)
CC(C)C(=O)c1c(C(C)C)nn2ccccc12,parasite load remaining,[13],83.4% (inactive)
same,viability,[13],97%
same,nuclear beta-catenin stimulation,[1]; at 10 µM,-0.8% (inactive)
same,nuclear beta-catenin stimulation,"[1]; stimulation, at 2 µM",0.4%
same,insulin secretion stimulation,[2],24.5% (active)
same,viability decrease,[3],39.4% (inactive)
same,tube area decrease,[4],-13.6% (inactive)
same,GLP1 secretion stimulation,[5],3.4% (inactive)
same,inhibition of viability,[6],31.8% (inactive)
same,viability decrease (inhibition),[7],5% (inactive)
same,viability decrease (inhibition),[8],1.8% (inactive)
same,remaining activity,[9],110% (inactive)
same,fold change,[10]; [19],1.02 (inactive) and 0.934 (inactive) and 0.944 (inactive)
same,fold change,[10]; [20],0.854 and 0.782 and 0.951
same,cell count,[10]; [21],9930 and 7850 and 8420
same,cell count,[10]; [22],9700 and 8400 and 8930
same,z-score,"[14]; MELAS cybrid survival, CellTiter-Glo 48 h, stronger effect = higher value",1.07 (inactive) and 0.83 (inactive)
same,z-score,"[14]; Rieske KO mouse fibroblast survival, CellTiter-Glo 72 h",-0.15 and -1.19
same,z-score,[12],0.105 (inactive) and -0.07 (inactive) and 0.255 (inactive)
Cc1[nH]c(=O)c(C#N)cc1-c1ccc2nccn2c1,nuclear beta-catenin stimulation,[1]; at 10 µM,-1.8% (inactive)
same,nuclear beta-catenin stimulation,"[1]; stimulation, at 2 µM",-0.5%
same,insulin secretion stimulation,[2],3% (inactive)
same,viability decrease,[3],-9.8% (inactive)
same,tube area decrease,[4],-3.8% (inactive)
same,GLP1 secretion stimulation,[5],-0.6% (inactive)
same,inhibition of viability,[6],-1.6% (inactive)
same,viability decrease (inhibition),[7],0.1% (inactive)
same,viability decrease (inhibition),[8],-7.8% (inactive)
same,outcome,[15],inactive
same,outcome,[16],inactive
same,outcome,[17],inactive
same,outcome,[18],inactive
same,fold change,[10]; [19],0.996 (inactive)
same,fold change,[10]; [20],0.805
same,cell count,[10]; [21],9250
same,cell count,[10]; [22],9290
same,z-score,[12],0.905 (inactive)
